Source: PubChem BioAssay
HT1080 IDH1KD tx: HT-1080 IDH1 knockdown cell toxicity (counter line); 360,000 compounds, 2% hits; HT-1080 IDH1 knockdown viability, ATP luminescence, 48 h; Potency, µM (titrated, usually from 46.1 µM), usual class: cytotoxic
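Assay cells: HT-1080 with IDH1 knockdown, 750 per well, RPMI/5% FBS. Exposure: 48 h at 37 °C following 2 h pre-incubation. Read: CellTiter-Glo luminescence; fitted concentration-response, curve class assigned.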
DT40 TDP1 no CPT: qHTS for Inhibitors of human tyrosyl-DNA phosphodiesterase 1 (TDP1): qHTS in cells in absence of CPT; DT40 Tdp1-/- hTDP1 cells, no CPT, ATP luminescence, 48 h; 420,000 compounds, 15% hits; AID 686978, 2013; Potency, µM (top dose mostly 46.2 µM), actives largely listed as inhibitors; also: nearly all actives have a fitted effect of over 55% in size
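A cellular qHTS used chicken DT40 cells lacking endogenous Tdp1 but carrying stably transfected human TDP1. Compounds were applied without camptothecin, and cell growth kinetics were judged by ATP-dependent luminescence after ≥48 hr.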
DT40 TDP1 CPT: DT40-hTDP1 cell growth loss with CPT | chicken DT40 Tdp1-/-;hTDP1 cells + 20 nM CPT, ATP luminescence, 48 h | Potency, µM (highest dose often 46.2 µM), most hits filed as inhibitors | 420,000 compounds, 12% hits | AID 686979; also: nearly all actives have a fitted effect of over 55% in size
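Cell growth measured by CellTiter-Glo luminescence after a minimum 48 h, 37 C compound exposure with 20 nM CPT in Tdp1-knockout DT40 cells stably expressing hTDP1, seeded 400/well; qHTS titration format.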
KB-V1 MDR tox: KB-V1 MDR subline cytotoxicity; KB-V1 MDR cells viability, CellTiter-Glo, 72 h; Potency, µM (titrated, usually from 46.1 µM), actives largely listed as cytotoxic; 400,000 compounds, 3.4% hits; AID 1347076; also: nearly all actives have a fitted effect of over 60% in size
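Potencies derive from concentration-effect curves fitted to normalized luminescence (CellTiter-Glo) of KB-V1 cells treated for 72 h at 37 degrees C in phenol-red-free DMEM containing 10% FBS.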
KB-3-1 cytotox: kills parental KB-3-1 adenocarcinoma cells. KB-3-1 viability, CellTiter-Glo ATP luminescence, 72 h. Potency, µM (highest dose often 46.1 µM), actives largely listed as cytotoxic. 400,000 compounds, 1.4% hits; also: nearly all actives have a fitted effect of over 60% in size
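Using CellTiter-Glo luminescence, growth of non-resistant KB-3-1 adenocarcinoma cells is assessed 72 h after pin-tool compound addition at 37 °C. Normalized responses across the concentration series yield fitted curves.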
HT1080-NT tox: kills 2HG-producing HT-1080-NT fibrosarcoma cells | Potency, µM (top dose mostly 46.1 µM), most hits filed as cytotoxic | HT-1080-NT fibrosarcoma viability, CellTiter-Glo ATP luminescence, 48 h | 360,000 compounds, 1.6% hits;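 also: NT is the 2HG producing partner of a matched IDH1 knockdown line; nearly all actives have a fitted effect of over 55% in size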
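Viability by CellTiter-Glo luminescence after 48 h compound exposure at 37C of HT-1080-NT cells (750/well, RPMI, 5% FBS). % activity scaled between DMSO wells and medium-only wells, then curve-fitted and categorized by curve class.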
A number is an active result; – = inactive; ? = inconclusive; · = no result shown; ! = not confirmed by another sample; [ ] = another dose, or the depositor's remark. In the library only some 19% were active in any assay of this set; here they are far more common. Calls follow the shape of the dose curve; as a rule, active = well fitted curve in the direction sought with a large enough effect; inconclusive = small, poorly fitted or top-dose-only effect, or another doubt; inactive = no such curve, though single readings can be large; an effect the other way counts as inactive or inconclusive.

SMILES	HT1080 IDH1KD tx	DT40 TDP1 no CPT	DT40 TDP1 CPT	KB-V1 MDR tox	KB-3-1 cytotox	HT1080-NT tox
CN(/N=C/c1cc(Br)cc(Br)c1O)c1cccc(C(F)(F)F)n1	?	16µM	7.3µM	–	?	?
COCCN1Cc2cccc(C(=O)NC(C)CCc3ccco3)c2C1=O (stereo unspecified)	–	–	–	–	–	–
CCCCn1c(N)c(N(CC)C(=O)c2ccccc2F)c(=O)[nH]c1=O	–	–	–	–	–	–
C1CCC(CNc2c3c(nc4nnnn24)CCCC3)CC1	–	12µM	?	–	–	–
C[C@@H]1C(=O)CC2C(C)(C)CCC[C@]2(C)[C@@]1(O)CCc1ccoc1 (stereo partly specified)	·	–[9.04 µM]	–[9.04 µM]	·	·	·
Nc1cc(C(F)(F)F)ccc1NCCc1ccccn1	–	–	–	–	–	–
C1=Cc2ccccc2/C1=C\c1ccc(/C=C2\C=Cc3ccccc32)cc1	·	–	–	–	?	·
COc1ccc(-c2cc(C(=O)NC3CCCC3)c3ccccc3n2)cc1	–	?	?	–	–	–
O=C(NCCCN1CCN(c2ccccc2F)CC1)c1sc2ncccc2c1-n1cccc1	·	21µM	?	·	·	·
CC(CCc1ccccc1)NC(=O)c1cc2sccc2n1C (stereo unspecified)	–	?	?	?	–	–
Nc1cc2c(cc1Cl)N(Cc1ccccc1)C(=O)CO2	–	–	–	–	–	–
Cc1cc(C)c2c(n1)nn1c(C)c(CCC(=O)NCc3ccc(Cl)cc3)c(C)nc21	·	?	–	–	–	·
c1ccc(-c2cc(-c3ccncc3)nc3ccc4ccccc4c23)cc1	–	?	?	?	–	?
CCOc1ccc(CC(=O)NCc2ccc3c(c2)CCN3C(C)=O)cc1OCC	·	–	–	·	·	·
CCOc1cc(C(=O)Nc2cc(C)ccn2)cc(OCC)c1OCC	–	?	18µM	–	?	–
CCOc1ccc(C(=O)NC(=S)Nc2ccc(N3CCCCC3)cc2)cc1[N+](=O)[O-]	–	?	12µM	–	–	–
CN(C)c1nc2n(c(=S)n1)CCS2	–	–	–	–	–	–
COc1cc(C#N)ccc1OCC(=O)Nc1cccc(S(=O)(=O)N2CCCC2)c1	–	?	?	16.4µM	–	–
COc1ccc(NC(=O)CC2C(=O)N(c3cccc(C)c3)C(=O)N2Cc2cccnc2)cc1 (stereo unspecified)	·	–	?	·	·	·
O=C1CC(NS(=O)(=O)c2ccc([N+](=O)[O-])cc2)CN1c1ccc2c(c1)OCCO2 (stereo unspecified)	–	–	–	–	–	–
COc1cccc(COC(=O)C2CCN(S(=O)(=O)c3ccc(C)cc3C)CC2)c1OC	–	–	–	–	–	–
C=CCn1cc(CN2CCC(C(=O)Nc3ccc(Oc4cccnc4)cc3)CC2)c(C)n1	–	–	–	–	–	–
COc1ccc(-c2cc(C(F)(F)F)n3nc(C(=O)Nc4cc(C(F)(F)F)ccc4Cl)cc3n2)cc1OC	·	?	–	–	–	·
CCCc1ccc2oc(C(=O)N(C)CCn3ccnc3C)c(C)c2c1	–	13µM	21µM	?	–	–
NC(=O)c1ccnc2c(O)cccc12	·	·	·	–	–	·
SMILES	HT1080 IDH1KD tx	DT40 TDP1 no CPT	DT40 TDP1 CPT	KB-V1 MDR tox	KB-3-1 cytotox	HT1080-NT tox
CC(C)(C)c1ccc(C(=O)NCC(c2cccnc2)N2CCc3ccccc3C2)cc1 (stereo unspecified)	·	1.84µM	2.31µM	–	–	·
Cc1ccc2c(CN(C)Cc3ccccc3)cc(=O)oc2c1	–	?	18.4µM	–	–	?
Cc1ccc(OCCOC(=O)c2cc(S(=O)(=O)N3CCCCC3)ccc2N2CCOCC2)cc1	?	13µM	16µM	2.9µM	4.6µM	–
Cc1ccc(Cn2ccc(NC(=O)c3nn(C)cc3Cl)n2)cc1	–	–	–	–	?	–
CS(=O)(=O)NCCc1csc2nc(-c3ccccc3)nn12	·	–	–	·	·	·
COc1ccc(S[C@@H](CCN2CC[C@H](NC(=O)OCc3ccccc3)CCC2=O)c2ccccc2)cc1	?	23.1µM	18.4µM	?	13µM!	?
COCCCNC(=O)CSc1nc(-c2ccc(OC)c(OC)c2)[nH]c1-c1ccc(F)cc1	·	–	–	–	–	·
CCOC(=O)C1(CC2CCCCO2)CCN(C(=O)Nc2ccc(C)c(C)c2)CC1 (stereo unspecified)	–	–	–	–	–	–
Clc1ccc2nc(-c3cccc(Br)c3)c(Cc3ccccc3)n2c1	–	?	–	–	–	–
COC(=O)c1c(NC(=O)CN2C(=O)NC3(CCCCC3C)C2=O)sc2c1CCC2 (stereo unspecified)	?	?	?	–	10µM	–
CNc1ncnc2ccc(-c3ccccc3C#N)cc12	·	–	?	·	·	·
Cc1cccc(Cn2c(NC3CCCC3)nc3c2c(=O)[nH]c(=O)n3C)c1	–	23µM	?	–	–	–
CC/C(=C(\c1ccccc1)c1ccc(OCCN(C)C)cc1)c1ccccc1	?	18.4µM	20.6µM	?	–	16.4µM
CN(C)C(=O)CSc1nc2ccc(C(=O)c3ccccc3)cc2[nH]1	?	?	–	–	–	–
Cc1ccc2nc(SCc3nc(-c4ccccc4C)no3)[nH]c2c1	·	13µM	18µM	?	–	·
O=C(NCCc1ccccc1)c1cccc([N+](=O)[O-])c1	–	?	?	18.4µM	–	–
Cc1ccc(CNc2nc(NCC3CC3)nc3ccsc23)c(C)c1	16.4µM	10.3µM	9.2µM	?	–	14.6µM
CC1(C)CC(=O)C2=C(C1)c1c(ccc3ccccc13)NC2c1ccc(C(=O)O)cc1 (stereo unspecified)	–	–	–	–	–	–
C#CCN1C(=O)S/C(=C/c2cc(C)n(CC)c2C)C1=O	–	21µM	?	–	–	–
CNC(=S)N(Cc1ccc(OC)cc1)Cc1cc2cc(C)ccc2[nH]c1=O	–	–	–	–	–	–
